Measurements from PubChem BioAssay AID1159580 (chemical genetic matrix, 2015).
“And” between values parts separate entries of the source, which are not always exact repeats. Equal values may be shown once. Among all 5,500 compounds or so, about 2,000 (36%) were called active. Inconclusive results (about 18%) are left out. No stated cut-off is given here; in the data, active means normalized growth mostly below about 0.91 (no sharp cut-off); inconclusive means no clear call, values can overlap the other calls; inactive means mostly above about 0.92. The list shows a part of the results.

Experiment: chemical genetic growth profiling, strain panel (AID 1159580);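 further: tested at 20 µM; growth read once vehicle control cultures reached saturation at 30 °C; 1 = growth at the plate median or of vehicle wells; lower values mean less growth of the strain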
Conditions: S. cerevisiae deletion strains, growth OD

Measured: normalized growth

Cc1c(C(N)=O)cc([N+](=O)[O-])cc1[N+](=O)[O-]
inactive: locus YAL021C, strain ccr4, hits give low values 0.995 | locus YAL026C, strain drs2, hits give low values 1.04 | locus YAL030W, strain snc1, hits give low values 1.01 | locus YBL061C, strain skt5, hits give low values 1.02 | locus YBR009C, strain hhf1, hits give low values 1.08 | locus YBR021W, strain FUR4, hits give low values 0.969 | locus YBR023C, strain chs3, hits give low values 1.03 | locus YBR171W, strain sec66, hits give low values 1.01 | locus YBR229C, strain ROT2, hits give low values 0.986 | locus YBR231C, strain swc5, hits give low values 0.996 | locus YBR279W, strain paf1, hits give low values 1.02 | locus YCL011C, strain gbp2, hits give low values 1.03 | locus YCL016C, strain dcc1, hits give low values 1.04 | locus YCL029C, strain bik1, hits give low values 0.977 | locus YCL061C, strain MRC1, hits give low values 1.03 | locus YCL069W, strain vba3, hits give low values 1.02 | locus YCR088W, strain abp1, hits give low values 1.01 | locus YDL005C, strain med2, hits give low values 1.02 | locus YDL035C, strain GPR1, hits give low values 0.994 | locus YDL040C, strain nat1, hits give low values 1.02 | locus YDL074C, strain BRE1, hits give low values 1.01 | locus YDL101C, strain DUN1, hits give low values 0.99 | locus YDL134C, strain PPH21, hits give low values 0.97 | locus YDL185W, strain tfp1, hits give low values 0.967 | locus YDL192W, strain arf1, hits give low values 0.966 | locus YDR001C, strain nth1, hits give low values 1.01 | locus YDR069C, strain doa4, hits give low values 0.997 | locus YDR101C, strain arx1, hits give low values 1 | locus YDR137W, strain rgp1, hits give low values 1.04 | locus YDR150W, strain NUM1, hits give low values 0.99 | locus YDR159W, strain sac3, hits give low values 0.991 | locus YDR162C, strain NBP2, hits give low values 0.994 | locus YDR195W, strain ref2 1.02 | locus YDR297W, strain sur2, hits give low values 1.01 | locus YDR318W, strain mcm21, hits give low values 0.983 | locus YDR334W, strain swr1, hits give low values 1.02 | locus YDR335W, strain msn5, hits give low values 1.03 | locus YDR388W, hits give low values 0.982 | locus YDR392W, strain spt3, hits give low values 1 | locus YDR502C, strain sam2, hits give low values 1 | locus YEL003W, strain gim4, hits give low values 1.03 | locus YEL037C, strain rad23, hits give low values 1.02 | locus YEL061C, strain CIN8 (second series), hits give low values 1.02 | locus YEL061C, strain CIN8, hits give low values 0.99 | locus YER015W, strain faa2, hits give low values 1.01 | locus YER016W, strain bim1, hits give low values 1.01 | locus YER110C, hits give low values 0.965 | locus YER111C, strain swi4, hits give low values 1.02 | locus YER155C, strain BEM2 (second series), hits give low values 0.978 | locus YER155C, strain BEM2, hits give low values 0.987 | locus YER167W, strain BCK2, hits give low values 0.99 | locus YFR010W, strain ubp6, hits give low values 1.03 | locus YGL078C, strain dbp3, hits give low values 0.98 | locus YGL086W, strain mad1, hits give low values 0.994 | locus YGL167C, strain pmr1, hits give low values 1.03 | locus YGL173C, strain kem1, hits give low values 1.01 | locus YGL227W, strain vid30, hits give low values 1.01 | locus YGL240W, strain doc1, hits give low values 1 | locus YGL248W, strain PDE1, hits give low values 1 | locus YGL253W, strain hxk2, hits give low values 1.02 | locus YGR078C, strain PAC10, hits give low values 1 | locus YGR135W, strain pre9, hits give low values 0.977 | locus YGR252W, strain gcn5, hits give low values 0.945 | locus YHR013C, strain ard1, hits give low values 1.07 | locus YHR027C, strain rpn1, hits give low values 1.02 | locus YHR030C, strain SLT2, hits give low values 0.98 and 1.04 | locus YHR079C, strain IRE1 (second series), hits give low values 0.984 | locus YHR079C, strain IRE1, hits give low values 1.04 | locus YHR094C, strain hxt1, hits give low values 0.977 | locus YHR129C, strain ARP1, hits give low values 0.993 | locus YHR142W, strain chs7, hits give low values 1.02 | locus YHR200W, strain rpn10, hits give low values 0.98 | locus YIL066C, strain RNR3, hits give low values 0.988 | locus YIL073C, strain SPO22, hits give low values 0.95 | locus YIL125W, strain kgd1, hits give low values 0.99 | locus YIR030C, strain dcg1, hits give low values 0.984 | locus YJL092W, strain hpr5, hits give low values 1.02 | locus YJL095W, strain BCK1 (second series), hits give low values 1.04 | locus YJL095W, strain BCK1, hits give low values 1.02 and 1.05 | locus YJL115W, strain asf1, hits give low values 1.03 | locus YJL129C, strain trk1, hits give low values 1.05 | locus YJL134W, strain LCB3, hits give low values 0.991 | locus YJL154C, strain vps35, hits give low values 1.01 | locus YJL164C, strain tpk1, hits give low values 1.06 | locus YJL166W, strain qcr8, hits give low values 1.02 | locus YJL168C, strain set2, hits give low values 0.979 | locus YJL187C, strain SWE1 (second series), hits give low values 0.999 | locus YJL187C, strain SWE1, hits give low values 1.01 | locus YJR043C, strain POL32, hits give low values 1.02
